Bioassay records deposited in PubChem BioAssay by National Center for Advancing Translational Sciences (NCATS).
ELG1 DNA repair – inhibitors of ELG1-dependent DNA repair in HEK293T cells | HEK293T ELG1-luciferase reporter, luminescence, 16 h; DNA damage induced by 5-fluorouridine | Potency, µM (titrated, usually from 46.1 µM), inactives show at the top dose activity change, negative = inhibition, hits mostly inhibitors | 330,000 compounds, 2.3% hits; further: potency means the concentration at half of the fitted maximal effect; nearly all actives have a fitted effect of over 55% in size
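Step one: seed 2,000 cells per well. Step two: pin-transfer compound or DMSO alongside 5-fluorouridine. Step three: incubate 16 hr, 37 °C, 5% CO2. Step four: add ONE-Glo, wait 30 min, read luminescence.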
IL-1B inflam inh – inhibitors of inflammasome signaling (IL-1 beta secretion); THP-1 LPS/ATP IL-1B secretion, AlphaLISA, 16 h; stronger effect = lower value; activity change, % at 57.5 µM; 360,000 compounds, 4.7% hits; AID 743279; in the data active means activity change below about -50%; inconclusive means mostly about -30% to -49%
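THP-1 cells pretreated 1 hr with compounds (up to 57.5 uM final), then stimulated with LPS (250 ng/mL final) plus ATP (1.25 mM final); secreted IL-1B measured by AlphaLISA after 16 hr, decreased signal indicating inhibition.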
DT40 TDP1 no CPT – qHTS for Inhibitors of human tyrosyl-DNA phosphodiesterase 1 (TDP1): qHTS in cells in absence of CPT. DT40 Tdp1-/- hTDP1 cells, no CPT, ATP luminescence, 48 h. Potency, µM (doses to about 46.2 µM), for the others: at the highest dose activity change, negative = growth inhibition, actives largely listed as inhibitors. 420,000 compounds, 15% hits. AID 686978, 2013; further: potency means the concentration at half of the fitted maximal effect; nearly all actives have a fitted effect of over 55% in size
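Cells were dispensed at 400 per well, compounds added by pin tool, plates incubated ≥48 hr at 37 °C, then CellTiter-Glo added for 30 min at room temperature before luminescence reading. Line: DT40 Tdp1-/- complemented with hTDP1; camptothecin omitted.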
TDP1 cell CPT – DT40-hTDP1 cell growth loss with CPT; Potency, µM (top dose mostly 46.2 µM), without a hit: at the top dose activity change, negative = growth inhibition, usual class: inhibitors; chicken DT40 Tdp1-/-;hTDP1 cells + 20 nM CPT, ATP luminescence, 48 h; 420,000 compounds, 12% hits; further: potency means the concentration at half of the fitted maximal effect; nearly all actives have a fitted effect of over 55% in size
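Chicken DT40 Tdp1-/- cells complemented with human TDP1, 400 cells/well, exposed to compounds plus 20 nM camptothecin for at least 48 h at 37 C; viability read as ATP content by CellTiter-Glo luminescence.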
Gal4-VP16 FLuc – inhibits Gal4-VP16 luciferase reporter, ROR gamma counter-screen. Drosophila S2 Gal4-VP16 UAS-luciferase, luminescence, 20 h. Potency, µM (top dose mostly 53.6 µM), for the others: at the top dose activity, negative = inhibition, usual class: inhibitors. 310,000 compounds, 3.5% hits. AID 2546;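 further: Gal4-VP16 expression switched on by copper sulfate through the metallothionein promoter; potency means the concentration at half of the fitted maximal effect; nearly all actives have a fitted effect of over 50% in size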
RORg inh – ROR gamma (mouse) transcription inhibition; Potency, µM (top dose mostly 53.6 µM), inactives show at the top dose activity change, negative = inhibition, usual class: inhibitors; P51450; 310,000 compounds, 5.4% hits; Drosophila S2 Gal4-RORgamma UAS-luciferase reporter, 20 h; further: potency means the concentration at half of the fitted maximal effect; nearly all actives have a fitted effect of over 60% in size
Target sequence (P51450 whole entry, looked up, the tested form may be a part): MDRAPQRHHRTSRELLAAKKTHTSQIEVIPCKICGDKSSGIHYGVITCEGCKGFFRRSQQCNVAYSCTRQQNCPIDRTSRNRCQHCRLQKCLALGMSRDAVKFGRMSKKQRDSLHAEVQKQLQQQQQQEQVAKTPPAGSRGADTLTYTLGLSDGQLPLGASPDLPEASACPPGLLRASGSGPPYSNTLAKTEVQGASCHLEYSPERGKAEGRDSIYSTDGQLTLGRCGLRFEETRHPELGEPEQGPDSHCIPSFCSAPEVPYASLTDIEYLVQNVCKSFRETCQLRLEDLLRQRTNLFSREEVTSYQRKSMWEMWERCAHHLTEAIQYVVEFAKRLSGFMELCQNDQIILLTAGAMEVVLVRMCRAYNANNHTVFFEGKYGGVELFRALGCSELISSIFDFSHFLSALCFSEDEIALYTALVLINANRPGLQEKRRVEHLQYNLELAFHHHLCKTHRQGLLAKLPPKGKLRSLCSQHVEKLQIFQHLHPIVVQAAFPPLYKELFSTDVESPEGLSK
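Read-out: Photinus luciferase luminescence; inhibitors lower reporter signal. Insect Schneider cells with Gal4-ROR gamma fusion under metallothionein promoter, UAS reporter; 700 uM final copper sulfate induction, 20 hr, ambient temperature.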
Active calls of the source: *; i = inactive; ? = inconclusive; · = not tested or not shown; [ ] = dose if it differs, or a comment. Hits are enriched below; roughly 21% of the tested compounds scored in any of these assays. Unless noted, the call rests on the fitted dose curve; in most records, active means well fitted curve in the direction sought with a large enough effect; inconclusive means small, poorly fitted or top-dose-only effect, or another doubt; inactive means no such curve, though single readings can be large; an effect the other way counts as inactive or inconclusive. On the % scale 0 is the no-effect control and ±100 the full control effect.

SMILES | ELG1 DNA repair | IL-1B inflam inh | DT40 TDP1 no CPT | TDP1 cell CPT | Gal4-VP16 FLuc | RORg inh
CC1(C)CC(=O)C(C2(O)C(=O)N(Cc3ccccc3)c3ccccc32)CO1 (stereo unspecified) | -4% | -2 | 5.2µM* | 4.6µM* | -7% | 1%
Cc1ccc(Cl)cc1Nc1sc(C(=O)c2ccc(F)cc2)c(N)c1S(C)(=O)=O | · | · | ? | 16µM* | · | ·
O=C(O)CCCC(=O)N1CCOCCOCCOCCOCC1 | -3% | -17 | 8% | 8% | -1% | -4%
Cc1c(CC(=O)NCCc2ccccc2F)c(=O)oc2cc(O)c(Cl)cc12 | · | · | -20% | -17% | · | ·
O=C(NCCOc1ccccc1)C1CCC(=O)N(C2CCCCCC2)C1 (stereo unspecified) | -2% | i | -13% | -12% | 11% | -13%
CC(C)(C)c1ccc(Oc2ncccc2NC(=O)c2cccs2)cc1 | ? | -1 | ? | ? | 0% | ?
COc1ccc(CNC(=O)CCn2c(=O)c3cccn3c3ccc(F)cc32)cc1OC | · | · | ? | -46% | · | ·
O=C(COc1ccccc1Cl)N(Cc1cccc(F)c1)C1CCS(=O)(=O)C1 (stereo unspecified) | · | · | ? | -6% | · | ·
CCn1cc(/C=C/C(=O)Nc2ccc(C)cc2Br)cn1 | ? | -29 | ? | 16% | -17% | ?
CC(=O)c1ccc(NC(=O)Cn2cc3c(n2)CCCC3)cc1 | · | · | 0% | -9% | · | ·
Cc1ccc(OCC(=O)N/N=C/c2cccn2C)cc1C | 4% | ? | ? | -9% | ? | ?
O=C1CN(/N=C/c2ccc([N+](=O)[O-])o2)C(=O)N1 | ? | 14 | 16µM* | 21µM* | -20% | -2%
CN(CC(=O)Nc1ccccc1Cl)S(=O)(=O)c1ccc(C(=O)N2CCOCC2)s1 | · | · | ? | 15µM* | · | ·
COCCNC(=O)c1cc2c(c(-c3cccc(-c4cc5ccccc5o4)c3)n1)[C@H](CCO)N(S(=O)C(C)(C)C)C2 (stereo partly specified) | · | -8 | 23µM* | ? | · | ·
COCCn1c(SCC(=O)N2CCc3ccccc3C2)nc2cc(Cl)ccc2c1=O | 23µM* | -76* | 15µM* | ? | 1% | 39%
COc1ccc(N2CCN(C(=O)CCS(=O)(=O)c3ccc4c(c3)NC(=O)CO4)CC2)cc1 | 0% | 47 | 16µM* | ? | -1% | 1%
Cc1ccc(-c2noc(CCC(=O)NCCN3CCN(Cc4ccccc4)CC3)n2)cc1 | ? | -30 | 18µM* | ? | ? | 37%
N#Cc1ccc(CS(=O)(=O)c2ccccc2)cc1 | · | · | · | · | -14% | -5%
COc1ccc(-c2nc(CS(=O)CC(=O)NCc3ccc4c(c3)OCO4)c(C)o2)cc1OC (stereo unspecified) | 15µM* | ? | -14% | ? | -17% | ?
CCN(CC)CCn1c2c(c(SCC(=O)Nc3cccc4ccccc34)nc1=O)CCC2 | -4% | -90* | ? | -29% | · | ·
CCn1c(C)cc(/C=C2/SC(=S)N(CC(=O)O)C2=O)c1C | 12% | -6 | -1% | 5% | ? | ?
O=C(Nc1ccccc1)N(CCc1nc2ccccc2[nH]1)C1CCCC1 | 1% | -9 | -8% | -5% | -7% | 21%
CCc1nc(SCC(=O)Nc2ccc(Br)cn2)n[nH]1 | 0% | · | · | · | -3% | -25%
CC[C@]12c3[nH]c4ccc(OC)cc4c3CCN1C(=O)C(CC(=O)NCc1ccco1)C[C@@H]2C(=O)N1CCN(C(=O)c2ccco2)CC1 (stereo partly specified) | 1% | 4 | -1% | 7% | · | ·
CSC(=S)N/N=C/c1ccccc1 | 5% | 25 | ? | ? | 3.2µM* | 1.4µM*
SMILES | ELG1 DNA repair | IL-1B inflam inh | DT40 TDP1 no CPT | TDP1 cell CPT | Gal4-VP16 FLuc | RORg inh
CCCC(=O)NC(=S)Nc1cccc(C(C)=O)c1 | -1% | 2 | -4% | 9% | ? | 10µM*
COC(=O)c1ccc(Nc2nc(-c3ccncc3)nc3ccccc23)cc1 | -1% | 23 | 4% | -19% | -4% | 15%
COc1ccccc1NC(=O)Nc1nc(CC(=O)N2CCN(c3ccccc3OC)CC2)cs1 | ? | -56* | 13µM* | 21µM* | · | ·
COCCn1c(=NC(=O)CSC(C)=O)sc2cc(OC)ccc21 | -19% | -21 | ? | ? | -4% | -19%
O=S(Cc1ccc(Br)cc1)Cc1nnc(SCc2ccc(Br)cc2)n1-c1ccccc1 (stereo unspecified) | ? | -58* | 10µM* | 12µM* | -21% | ?
O=C(c1[nH]c(C(F)(F)F)nc1-c1ccccc1)N1CCN(c2ccccc2)CC1 | · | 26 | 4.1µM* | 4.6µM* | · | ·
Nc1ccc2c(c1)C(=NO)c1ccccc1-2 | · | -18 | 8.2µM* | 18µM* | · | ·
Fc1cccc(/C=N/Nc2cc(N3CCOCC3)ncn2)c1 | ? | -53* | -10% | -4% | ? | 9%
CCOC(=O)C1CCCN(S(=O)(=O)c2ccc(NC(C)=O)cc2)C1 (stereo unspecified) | ? | -11 | -50% | -35% | -11% | 44%
Cc1cc(C(=O)COc2cccnc2[N+](=O)[O-])c(C)n1-c1ccccc1 | ? | 10 | 21µM* | ? | ? | ?
CC1(C)OC2C(CO)OC(n3cnc4c(=S)nc(N)[nH]c43)C2O1 (stereo unspecified) | · | 18 | 15µM* | 12µM* | · | ·
COc1ccc(CNC(=O)c2cc(C3CC3)nc3c2cnn3C(C)C)cc1OC | ? | -11 | -20% | ? | · | ·
COc1cccc2c(=O)c3ccccc3oc12 | ? | -27 | -17% | 6% | 1% | -11%
Cc1cc(OC(C)C(=O)Nc2cccc(-c3nc4ccccc4o3)c2)cc(C)c1Cl (stereo unspecified) | · | · | 16µM* | ? | · | ·
O=C(C1CC1)N1N=C(c2ccccc2)CC1(O)C(F)(F)F (stereo unspecified) | ? | 19 | 10% | -4% | -17% | -13%
CNC(=S)N/N=C/c1cc(Br)cc(Br)c1O | ? | 0 | ? | ? | 3.2µM* | 3.2µM*
O=C(NCc1cc([N+](=O)[O-])ccc1O)c1cc(-c2ccncc2)nc2ccccc12 | -17% | 40 | ? | -25% | 8.9µM* | 14µM*
Cc1cccc(CN2CCC(n3nccc3NC(=O)CCCc3ccccc3)CC2)c1 | · | ? | 21µM* | ? | · | ·
